Assay [1] in a line: qHTS Assay for Identification of Small Molecule Inducers of Hypoxia Response (AID 2120; active = well fitted curve in the direction sought with a large enough effect in the signal ratio, with a control signal flat, not every such curve was filed as active; the % refers to the signal ratio). In short, it runs like this: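 Induction of beta-lactamase reporter activity was measured in CellSensor HRE-bla ME-180 cells after 17 h compound treatment at 37 degrees C, using CCF4 substrate and the 460nm/530nm emission ratio to derive AC50 values.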
(Quantitative high-throughput screening tests each substance at several concentrations.)

Assay [2] can be described thus: qHTS for differential inhibitors of proliferation of Plasmodium falciparum line 7G8 (AID 1815).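 Also: parasite growth measured after three days of incubation.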 Also: potency is read from the fitted curve at half-maximal effect.
Assay [3] can be described thus: qHTS for differential inhibitors of proliferation of Plasmodium falciparum line GB4 (AID 1816).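 Also: parasite growth measured after 72 h incubation.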 Also: potency is read from the fitted curve at half-maximal effect. As to conditions: Potency: Plasmodium falciparum GB4 proliferation inhibition.
A short description of assay [4]: qHTS for differential inhibitors of proliferation of Plasmodium falciparum line 3D7 (AID 1876). Also: potency is read from the fitted curve at half-maximal effect.
Assay [5] can be described thus: qHTS for differential inhibitors of proliferation of Plasmodium falciparum line D10 (AID 1877).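 Also: parasites grown with compound for 72 h before DNA staining.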 Also: potency is read from the fitted curve at half-maximal effect.
Assay [6] is described as follows: qHTS for differential inhibitors of proliferation of Plasmodium falciparum line W2 (AID 1883).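 Also: parasites grown with compound for 72 h before lysis and staining.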 Also: potency is read from the fitted curve at half-maximal effect. As to conditions: Potency: Plasmodium falciparum W2 proliferation inhibition.
Assay [7] in a line: qHTS for differential inhibitors of proliferation of Plasmodium falciparum line HB3 (AID 1886).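 Also: parasites grown with compound for 72 h before SYBR Green readout.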 Also: potency is read from the fitted curve at half-maximal effect. As to conditions: Potency: Plasmodium falciparum HB3 proliferation inhibition.
Assay [8] addresses ATP-dependent DNA helicase Q1 (Homo sapiens) (UniProt P46063). In words: qHTS Validation Assay for Inhibitors of RecQ-Like Dna Helicase 1 (RECQ1) (AID 2353). Also: potency is read from the fitted curve at half-maximal effect. In short, it runs like this: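 50 nM RECQ1T1 preincubated 15 min with compound in Tris pH 8.0 buffer with MgCl2, DTT, Tween-20 and 2.5 ug/ml poly(dI-dC); started with 200 nM TAMRA/BHQ-2 forked duplex and 2 mM ATP. Unwinding read as fluorescence (525/598 nm), two reads 2 h apart.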

The target in assay [9] is DNA repair nuclease/redox regulator APEX1 (Homo sapiens) (UniProt P27695). The assay is described as follows: qHTS Validation Assay for Inhibitors of the Human Apurinic/apyrimidinic Endonuclease 1 (APE1) (AID 1705; also: potency is read from the fitted curve at half-maximal effect). Summed up: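 Read-out: TAMRA fluorescence (525 nm ex, 598 nm em) from cleavage of a quenched THF abasic-site duplex, 50 nM final; activity taken as intensity change between third and first of three reads 60 s apart.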
Sequence of DNA repair nuclease/redox regulator APEX1 (Homo sapiens) (P27695 whole entry, looked up): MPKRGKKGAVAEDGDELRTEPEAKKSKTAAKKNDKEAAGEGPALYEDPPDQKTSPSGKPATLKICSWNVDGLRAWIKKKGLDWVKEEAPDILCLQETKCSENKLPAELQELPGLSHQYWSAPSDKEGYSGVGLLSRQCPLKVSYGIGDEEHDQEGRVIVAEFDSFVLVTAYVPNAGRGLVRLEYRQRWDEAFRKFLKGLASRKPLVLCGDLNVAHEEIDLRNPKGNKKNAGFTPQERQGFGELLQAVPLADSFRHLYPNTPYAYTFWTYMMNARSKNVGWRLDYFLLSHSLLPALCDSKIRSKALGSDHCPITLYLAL

Assay [10] in a line: Counterscreen for APE1 Inhibitors: Fluorescent Dye Displacement Validation Assay (AID 1707). Also: potency is read from the fitted curve at half-maximal effect. In short, it runs like this: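 Assay buffer: Tris-HCl pH7.5 with 50mM NaCl, 2 mM MgCl2, 0.01% Tween-20. Dye 250 nM, duplex 50 nM final. Readout: decrease in ThO endpoint fluorescence, 480 nm excitation, 540 nm emission.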
For orientation: Counterscreens check selectivity or assay interference.

Assay [11] concerns the target Endonuclease 4 (Escherichia coli (strain K12)) (UniProt P0A6C1). The assay is described as follows: Counterscreen for APE1 Inhibitors: qHTS Validation Assay for Inhibitors of Endonuclease IV (AID 1708). In short, it runs like this:
(§1)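 2 nM enzyme was preincubated with compounds for 15 min at room temperature in 50 mM Tris-HCl pH 7.5, 50 mM NaCl, 2 mM MgCl2, 1 mM DTT, 0.01% Tween-20. 50 nM THF-abasic TAMRA/BHQ-2 duplex substrate started the reaction.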

A short description of assay [12]: qHTS for differential inhibitors of proliferation of Plasmodium falciparum line Dd2 (AID 1882). Also: nearly all actives have a fitted effect of over 65% in size. Also: potency is read from the fitted curve at half-maximal effect. As to conditions: Potency: Plasmodium falciparum Dd2 proliferation inhibition. In short, it runs like this:
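SYBR Green I DNA fluorescence read-out, ex 485/em 535 nm. Signals were normalized to 0.29 uM artemisinin and DMSO wells, then corrected using vehicle-only plates flanking each stack. Parasite growth ran 72 h in erythrocytes before lysis.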

Assay [13] can be described thus: qHTS Assay for Modulators of Human Peripheral Myelin Protein 22 (PMP22) Expression/Activity (AID 1967; active = well fitted curve in the direction sought with a large enough effect in the signal ratio; the % refers to the signal ratio). Summed up:
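Mouse MSC80 Schwann line, Pmp22 promoter–CBG68 reporter, EF-alpha–CBR internal control. 24h compound exposure, 37 °C/5% CO2, DMEM + 10% FBS. Readout: corrected green/red luminescence ratio, normalized to untreated cells; concentration-response curves fitted and classified.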

In assay [14] the target is Ferritin light chain (Equus caballus) (UniProt P02791). The assay is described as follows: qHTS Validation Assay for Identification of Novel General Anesthetics (AID 2323). Also: series mostly up to about 77 µM. In short, it runs like this:
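10 uM horse-spleen apoferritin + 1-AMA (50% saturated, PBS); cpd pin-transferred, 10 min RT. Ex 380/Em 535 nm endpoint. Activity normalized between free 1-AMA and 1-AMA/apoferritin; 4-parameter Hill fit of concentration-response.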

Assay [15] addresses RecQ-like DNA helicase BLM (Homo sapiens) (UniProt P54132). In words: qHTS Validation Assay for Inhibitors of Bloom's syndrome helicase (BLM) (AID 2364). Also: potency is read from the fitted curve at half-maximal effect. In short, it runs like this:
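BLM 50 nM in 25 mM Tris-HCl pH 8.0, 5 mM NaCl, 2 mM MgCl2, 1 mM DTT, 0.01% Tween-20, 2.5 ug/ml poly(dI-dC); 15 min cpd preinc, RT. Start: 200 nM forked DNA + 2 mM ATP (final). TAMRA read, 2 reads 2 h apart.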

Assay [16] in a line: Cytometric Cell-Based qHTS for Inhibitors of the mTORC1 Signaling Pathway in MEF (Tsc2-/-, p53-/-) Cells (AID 2660).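 Also: percent of cells above a phospho-rpS6 to PI ratio cutoff in each well; series mostly up to about 38 µM.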 Summed up: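 Cells are plated, treated with compound for 24 hrs at 37 degree Celsius, then fixed, blocked and immunostained for phospho-rpS6 Ser235/236. Propidium iodide counterstain follows. Per-well % positive cells is derived from the PI-normalized phospho-S6 signal.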

Assay [17] in a line: High Content Imaging Cell-Based qHTS for Inhibitors of the mTORC1 Signaling Pathway in MEF (Tsc2-/-, p53-/-) Cells (AID 2666).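 Also: percent of cells scored positive for phospho-rpS6 Ser235/236 immunostaining by imaging.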 Also: potency is read from the fitted curve at half-maximal effect. Summed up:
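Read-out: % positive cells per well, with thresholds from highest- and lowest-signal wells, based on phospho-rpS6 (Ser235/236) intensity normalized to Hoechst nuclear stain. Cells: Tsc2-/-, p53-/- MEFs carrying empty vector; compound 24 hrs, 37 degree Celsius.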

Assay [18] deals with Endonuclease 4 (Escherichia coli (strain K12)) (UniProt P0A6C1). In words: Counterscreen for APE1 Inhibitors: qHTS Assay for Inhibitors of Endonuclease IV (AID 2565). In short, it runs like this: as §1

The results in this text go back to PubChem BioAssay (NCATS).

Structures are written as SMILES. Records with an inconclusive call do not appear. Some of the results follow. Active and inactive are the calls of the source. Unless noted, calls follow the shape of the dose curve; as a rule, active = well fitted curve in the direction sought with a large enough effect; inconclusive = small, poorly fitted or top-dose-only effect, or another doubt; inactive = no such curve, though single readings can be large; an effect the other way counts as inactive or inconclusive.

Sequence of ATP-dependent DNA helicase Q1 (Homo sapiens) (P46063 whole entry, looked up): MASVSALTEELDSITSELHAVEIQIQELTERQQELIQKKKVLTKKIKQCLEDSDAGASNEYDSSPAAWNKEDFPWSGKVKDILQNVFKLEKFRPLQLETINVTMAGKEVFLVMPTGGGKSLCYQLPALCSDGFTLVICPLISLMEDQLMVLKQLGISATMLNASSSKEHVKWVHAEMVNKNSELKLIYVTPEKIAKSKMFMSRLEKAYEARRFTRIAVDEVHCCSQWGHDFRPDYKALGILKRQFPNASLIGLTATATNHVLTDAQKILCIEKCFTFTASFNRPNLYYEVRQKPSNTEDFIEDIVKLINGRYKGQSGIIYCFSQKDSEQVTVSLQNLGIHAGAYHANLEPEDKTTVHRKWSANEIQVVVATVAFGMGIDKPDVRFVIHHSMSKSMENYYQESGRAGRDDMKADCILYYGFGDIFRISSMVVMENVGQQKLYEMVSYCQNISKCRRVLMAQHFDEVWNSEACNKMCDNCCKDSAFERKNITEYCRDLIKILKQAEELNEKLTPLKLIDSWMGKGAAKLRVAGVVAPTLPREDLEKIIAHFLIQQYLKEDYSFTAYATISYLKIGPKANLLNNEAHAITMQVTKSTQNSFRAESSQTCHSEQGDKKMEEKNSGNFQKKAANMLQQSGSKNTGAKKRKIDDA
Sequence of Ferritin light chain (Equus caballus) (P02791 2-175 limits assumed): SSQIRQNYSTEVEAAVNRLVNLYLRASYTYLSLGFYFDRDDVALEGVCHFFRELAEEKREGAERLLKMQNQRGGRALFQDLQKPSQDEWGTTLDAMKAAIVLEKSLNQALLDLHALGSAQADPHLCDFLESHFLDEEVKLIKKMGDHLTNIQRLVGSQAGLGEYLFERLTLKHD
Sequence of RecQ-like DNA helicase BLM (Homo sapiens) (P54132 whole entry, looked up): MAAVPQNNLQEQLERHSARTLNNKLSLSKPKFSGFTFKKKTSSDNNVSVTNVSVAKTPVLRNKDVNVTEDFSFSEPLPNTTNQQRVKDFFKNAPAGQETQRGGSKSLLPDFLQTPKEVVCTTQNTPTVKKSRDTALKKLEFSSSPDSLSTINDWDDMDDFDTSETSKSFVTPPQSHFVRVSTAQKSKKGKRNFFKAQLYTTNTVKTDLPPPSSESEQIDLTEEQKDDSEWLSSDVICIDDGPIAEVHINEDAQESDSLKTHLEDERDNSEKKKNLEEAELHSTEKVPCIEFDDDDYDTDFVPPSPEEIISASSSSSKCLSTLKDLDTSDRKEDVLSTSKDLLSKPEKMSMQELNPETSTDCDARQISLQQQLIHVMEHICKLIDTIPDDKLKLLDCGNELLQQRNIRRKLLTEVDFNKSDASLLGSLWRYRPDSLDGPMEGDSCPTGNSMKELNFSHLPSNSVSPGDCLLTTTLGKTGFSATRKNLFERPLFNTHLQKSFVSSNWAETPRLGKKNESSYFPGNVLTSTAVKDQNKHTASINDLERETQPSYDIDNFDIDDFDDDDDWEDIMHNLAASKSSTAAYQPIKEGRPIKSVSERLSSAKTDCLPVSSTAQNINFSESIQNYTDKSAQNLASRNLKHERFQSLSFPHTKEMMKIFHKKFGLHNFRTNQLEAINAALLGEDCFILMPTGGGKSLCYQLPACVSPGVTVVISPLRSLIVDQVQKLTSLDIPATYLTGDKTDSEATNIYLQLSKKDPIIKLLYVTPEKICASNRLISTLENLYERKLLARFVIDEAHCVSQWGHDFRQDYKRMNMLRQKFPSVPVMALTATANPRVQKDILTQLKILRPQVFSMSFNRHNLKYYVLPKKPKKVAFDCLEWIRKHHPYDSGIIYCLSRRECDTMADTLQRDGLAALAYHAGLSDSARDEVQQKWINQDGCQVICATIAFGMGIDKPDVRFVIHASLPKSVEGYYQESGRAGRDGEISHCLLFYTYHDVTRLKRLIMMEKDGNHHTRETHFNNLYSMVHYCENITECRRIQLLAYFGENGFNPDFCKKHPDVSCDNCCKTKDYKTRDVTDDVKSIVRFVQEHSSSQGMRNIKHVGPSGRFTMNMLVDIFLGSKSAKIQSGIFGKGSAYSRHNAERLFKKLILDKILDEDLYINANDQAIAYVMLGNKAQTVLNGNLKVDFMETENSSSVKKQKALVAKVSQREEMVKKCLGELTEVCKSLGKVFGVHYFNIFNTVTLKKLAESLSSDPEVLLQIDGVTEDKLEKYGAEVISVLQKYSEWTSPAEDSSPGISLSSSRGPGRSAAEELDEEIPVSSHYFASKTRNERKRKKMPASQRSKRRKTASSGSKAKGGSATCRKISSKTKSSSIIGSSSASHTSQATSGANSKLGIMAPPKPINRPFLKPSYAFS

For `O=CC=O`, in assay [1], the result was inactive.

On to `CCCCCCCCCCCCCC(=O)O[C@@H]1[C@@H](C)[C@@]2(O)[C@@H](C=C(CO)C[C@@]3(O)C(=O)C(C)=C[C@@H]23)C2C(C)(C)[C@@]21OC(C)=O` (some centres undefined), for which the Potency in assay [2] was 5.62 µM (active); in [3] it was 11.2 µM (active); in assay [4], 10 µM (active); in assay [5], 11.2 µM (active); in assay [6], 7.08 µM (active); in assay [7] it was 12.6 µM (active). In assay [8], the Potency result was “inactive”.

On to `Clc1ccc(N2CC3CCC(C2)N3)nn1`, for which the Potency entry in [9], in assay [10], in [11], in assay [2], in [4] and in assay [5] was “inactive” each time. Also, the Potency entry in assay [12], in assay [7], in assay [8], in assay [15], in [16] and in assay [17] was “inactive” throughout. Further, the compound was called inactive in assay [13] and in [14].

As for `S=C=S`, in [1], the outcome was inactive.

For `CC(C)CCON=O`, the result in assay [1] was inactive.

For `CC(N)c1cccc(Cl)c1Cl` (centres undefined), the Potency result in assay [9], in assay [10], in assay [11], in [4], in assay [5] and in assay [7] was “inactive” each time. Besides, the Potency entry in assay [8], in [15], in [16] and in [17] was “inactive” throughout. The Potency was 11.2 µM (active) in [3] and 8.91 µM (active) in assay [6]. Further, the result in assay [13] was inactive.

For `CCCn1c(=O)c2[nH]c(C3CCCC3)nc2n(CCCOC(=O)c2ccc(S(=O)(=O)F)cc2)c1=O`, the Potency result in assay [9], in assay [10], in assay [11], in assay [5], in assay [8] and in assay [16] was “inactive” each time. Besides, the Potency result in assay [17] was “inactive”. Besides, the Potency in assay [2] is 12.6 µM (active); in [6], 11.2 µM (active).

As to `CCCN(CCC)[C@H]1CCc2c(F)ccc(O)c2C1`, the Potency result in assay [10], in [11], in assay [8], in assay [15], in [16] and in [17] was “inactive” throughout. For the same compound, the Potency in assay [2] is 1 µM (active); in assay [3], 0.501 µM (active); in assay [4], 2 µM (active); in [5], 2.24 µM (active); in assay [12], 1.26 µM (active); in [6] it was 0.447 µM (active). Moreover, the Potency in assay [7] is 1.41 µM (active). In addition, the compound was classed as inactive in assay [14].

For the compound `Cc1sc2ccccc2c1CC1=NCCN1`, the Potency result in assay [9], in assay [10], in assay [11], in [8], in assay [15] and in assay [16] was “inactive” in each case. Further, the Potency result in assay [17] is “inactive”. In addition, the results for the Potency in assay [3] and in [6] were 14.1 µM (active) and 8.91 µM (active), respectively. Moreover, the compound was classed as inactive in assay [13] and in [14].

As to `CO[C@H]1CC=C2CCN3CCC4=C(CC(=O)OC4)[C@]23C1`, the Potency entry in [9], in [10], in assay [2], in assay [3], in [4] and in [5] was “inactive” throughout. The Potency entry in assay [12], in assay [6], in assay [7], in assay [8], in [16] and in assay [17] was “inactive” each time. Also, the outcome in [13] and in assay [14] was inactive.

For `O=[N+]([O-])c1ccccc1`, the compound was called inactive in [1].

Turning to `c1ccc2c(c1)[I+]c1ccccc1-2`, the Potency was 0.1 µM (active) in assay [2]; 0.0708 µM (active) in assay [3]; 0.0708 µM (active) in assay [4]; 0.141 µM (active) in [5]; 1 µM (active) in [12]; 0.1 µM (active) in [6]. Besides, the Potency in assay [7] is 0.0562 µM (active); in assay [17] it was 3.29 µM (active). Further, the compound was classed as inactive in [14] and in assay [18]. Besides, the Potency entry in [8] and in assay [15] was “inactive” throughout.

For `CN(N=O)c1cc(O)ccc1O`, the Potency in assay [9] was 1.41 µM (active); in assay [10] it was 14.1 µM (active); in assay [8] it was 7.94 µM (active); in assay [15], 28.2 µM (active). Also, the Potency entry in assay [11], in [2], in [4], in assay [5], in [12] and in [6] was “inactive” each time. The Potency entry in assay [7] was “inactive”. In addition, the outcome in [14] was inactive.

Consider `CC(C)(C)c1o[nH]c(=O)c1CC(N)C(=O)O` (centres undefined), for which the Potency result in assay [9], in [10], in [2], in assay [3], in [4] and in assay [5] was “inactive” in each case. Besides, the Potency result in [12], in [7], in assay [8], in [16] and in assay [17] was “inactive” in each case. In addition, the compound was classed as inactive in assay [13] and in assay [14].

Take `O=C/C=C/c1ccccc1`: the outcome in [1] was inactive.
